Screening results as filed in PubChem.
BAZ2B block: qHTS Assay for Inhibitors of BAZ2B; AlphaScreen BAZ2B-H3K14Ac peptide displacement; Potency, µM (titrated, usually from 114 µM), for the others: top-dose activity change, negative = inhibition, most hits filed as inhibitors; 360,000 tested, 4.4% active; AID 504333, 2011; also: % is scaled to controls: 0 for no effect and ±100 for the full control effect; nearly all actives have a fitted effect of over 60% in size
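Protein-peptide AlphaScreen: BAZ2B 50 nM, b-H3K14Ac 50 nM, 1x PBS pH 7.4 + 0.01% Tween-20. Preincubation 30 min RT; cpd 30 min RT (top 110 uM); beads 20 min RT, light-protected.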
JMJD2A Tudor inh: qHTS Assay for Inhibitors of JMJD2A-Tudor Domain; AlphaScreen JMJD2A-Tudor / H3K4me3 peptide binding; 390,000 tested, 4.4% active; Potency, µM (highest dose often 114 µM), for inactives: top-dose activity change, negative = inhibition, hits mostly inhibitors; also: % is scaled to controls: 0 for no effect and ±100 for the full control effect; nearly all actives have a fitted effect of over 50% in size
HP1b binding inh: HTS for Inhibitors of HP1-beta Chromodomain Interactions with Methylated Histone Tails. Chromobox protein homolog 1 (Homo sapiens), P83916. AlphaScreen HP1-beta / biotin-H3K9me3 peptide binding. 390,000 tested, 0.56% active. Potency, µM (series often up to 114 µM), without a hit: at the top dose activity change, negative = inhibition, actives largely listed as inhibitors; also: nearly all actives have a fitted effect of over 70% in size
Target sequence (P83916 whole entry, looked up): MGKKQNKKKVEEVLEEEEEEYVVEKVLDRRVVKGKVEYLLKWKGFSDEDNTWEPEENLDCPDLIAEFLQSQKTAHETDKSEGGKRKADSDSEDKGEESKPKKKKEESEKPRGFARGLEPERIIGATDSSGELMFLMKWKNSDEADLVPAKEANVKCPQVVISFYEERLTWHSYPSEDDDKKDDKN
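AlphaScreen: HP1-beta (50 nM) preformed 30 min with biotin-H3(1-18)K9me3 peptide (50 nM) in PBS pH 7.4, 0.01% Tween-20. Compound added for 30 min at RT, then streptavidin donor/nickel chelate acceptor beads (10 ug/mL) for 30 min.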
G9a inh: qHTS Assay for Inhibitors of Histone Lysine Methyltransferase G9a | 350,000 tested, 8.8% active | Histone-lysine N-methyltransferase EHMT2 (Homo sapiens), Q96KQ7 | Potency, µM (highest dose often 102 µM), inactives show at the highest dose activity, negative = inhibition, most hits filed as inhibitors | G9a H3K9 monomethylation, AlphaScreen, 2 h; also: % is scaled to controls: 0 for no effect and ±100 for the full control effect; nearly all actives have a fitted effect of over 75% in size
Target sequence (Q96KQ7 913-1193 limits assumed): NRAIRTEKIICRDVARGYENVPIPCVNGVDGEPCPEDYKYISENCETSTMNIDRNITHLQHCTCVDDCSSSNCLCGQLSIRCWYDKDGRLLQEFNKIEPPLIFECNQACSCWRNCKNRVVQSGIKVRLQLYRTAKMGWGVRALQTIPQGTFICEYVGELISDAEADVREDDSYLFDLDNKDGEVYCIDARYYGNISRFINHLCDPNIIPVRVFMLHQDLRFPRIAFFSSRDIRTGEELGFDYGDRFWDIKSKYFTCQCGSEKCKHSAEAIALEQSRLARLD
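AlphaScreen detection with an anti-monomethyl H3K9 antibody quantified product after a 2 h room-temperature reaction containing 500 nM biotinylated H3K9 peptide, 20 µM SAM and 20 nM enzyme, which had been preincubated 15 min with compound.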
L3MBTL1 inh: qHTS Assay for the Inhibitors of L3MBTL1; Lethal(3)malignant brain tumor-like protein 1 (Homo sapiens), Q9Y468; AlphaScreen L3MBTL1–H3K9me1 peptide binding; Potency, µM (highest dose often 57.1 µM), for inactives: at the highest dose activity, negative = inhibition, most hits filed as inhibitors; 230,000 tested, 0.66% active; also: % is scaled to controls: 0 for no effect and ±100 for the full control effect; nearly all actives have a fitted effect of over 60% in size
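First, the protein-peptide complex forms for 30 min at room temperature (L3MBTL1 50 nM, biotinylated H3K9me1 peptide 75 nM). Next, compounds are pin-transferred and incubated 30 min. Finally, AlphaScreen beads are added and read after 30 min.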
Sfp inh: qHTS Assay for Inhibitors of Bacillus subtilis Sfp phosphopantetheinyl transferase (PPTase); 4'-phosphopantetheinyl transferase ffp (Bacillus subtilis), Q9F4F7; Biochemical Sfp PPTase activity, qHTS; Potency, µM, for inactives: largest response in the series, negative = inhibition, usual class: inhibitors; 310,000 tested, 3.5% active; AID 1490, 2009;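 also: the enzyme is Sfp with the accession as filed and its product quenches rhodamine fluorescence; 0% = enzyme reaction without inhibitor and -100% = no enzyme wells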
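Compounds were incubated with enzyme (final 15 nM) for 15 min at room temperature before substrate addition started the reaction. Fluorescence at 525 nm excitation, 598 nm emission was recorded immediately and after 30 minutes.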
* = called active by the depositor; ? = inconclusive; . = not tested or not shown; [ ] = dose if it differs, or a comment. Only some compounds are listed: those with a hit (about 12% of all), similar ones and a draw of the others. Calls follow the shape of the dose curve; as a rule, active = well fitted curve in the direction sought with a large enough effect; inconclusive = small, poorly fitted or top-dose-only effect, or another doubt; inactive = no such curve, though single readings can be large; an effect the other way counts as inactive or inconclusive. Potency is read from the fitted curve at half-maximal effect.

SMILES	BAZ2B block	JMJD2A Tudor inh	HP1b binding inh	G9a inh	L3MBTL1 inh	Sfp inh
COC(=O)C1=CN(Cc2ccc(OC)cc2)C=C(C(=O)OC)C1c1cccs1	56%	72%	104%	.	170%	?
Cc1ccc(-c2nn(-c3ccccc3)cc2C2CC(c3cccs3)=NN2C(=O)CCCC(=O)O)cc1 (centres undefined)	79µM*	71µM*	48%	?	.	-14%
c1ccc(CNCCN2CCNCC2)nc1	16µM*	?	26%	4%	?	-4%
Cc1cccc(-c2nsc(SCC(=O)Nc3cc(C)on3)n2)c1	-2%	-5%	3%	?	-1%	2%
CC(C)Cn1cc(NC(=O)NCc2cccc(Cl)c2)c2ccccc2c1=O	0%[57.1 µM]	-18%	28%	?	.	.
Cc1ccc(S(=O)(=O)c2c(C)nn(-c3ccccc3)c2OC(=O)c2ccccc2F)cc1	-16%	?	20%	?	.	.
O=C(NCc1cccs1)c1ccc(Cn2c(SCc3ccc(F)cc3)nc3cccnc32)cc1	0%	-17%	40%	-27%[59 µM]	.	.
N#CCCn1c(=O)c(-c2cccs2)nc2cnc(Oc3cccc(Cl)c3)nc21	.	.	.	6%[12.7 µM]	.	4%
CS(=O)(=O)Nc1nnc(C2CCCC2)s1	-24%	-36%	-5%	50µM*	0%	-10%
CCOc1ccccc1NC(=O)/C(C#N)=C/c1c(C)nn(-c2ccccc2)c1Cl	-3%	45µM*	12%	2%[59 µM]	6%	12%
CN(C)CCCOc1ccc2c(c1)Sc1ccccc1CC2=O	13%	-19%	16%	-27%[59 µM]	14%	22µM*
COc1ccc(NC(=O)C(CC(=O)O)Cc2ccccc2)cc1 (centres undefined)	0%	-31%	9%	?	9%	-6%
CCc1ccc(NC(=O)c2ccc3c(c2)c(C)c(C)n3Cc2ccccc2)cc1	-14%	-31%	11%	-8%[59 µM]	.	.
CCOC(=O)c1c(C)oc2c1c1c(c3ccccc32)OCN(Cc2ccccn2)C1	45µM*	?	-8%	12%[0.501 µM]	-13%	?
O=C(COC(=O)c1ccc(S(=O)(=O)NCc2ccco2)cc1)Nc1ccccc1OC(F)F	47%	-19%	4%	50µM*	-17%	32µM*
CCNC(=O)C1CC(=O)N(Cc2ccc3c(c2)OCO3)C(=Nc2ccc(F)cc2)S1 (centres undefined)	6%	-13%	13%	12%[59 µM]	9%	24%
Cc1ccc(C)n1/N=C1/NC(=O)CS1	-8%	79µM*	-50%	-50%	-3%	?
CCOc1ccc(-c2cc(C(=O)NCc3ccccc3Cl)c3ccccc3n2)cc1	3%	-28%	24%	-4%[59 µM]	.	.
O=C1NNC(c2ccccc2)=N/C1=C\c1ccccc1Cl	-18%	-32%	19%	.	-5%	11%
C(=C\c1ccccc1)/CSc1nnc(-c2ccncc2)n1Cc1ccco1	-7%	-29%	-1%	?	-3%	50µM*
O=C(CCS(=O)(=O)Cc1ccccc1)Nc1nncs1	3%	-1%	10%	45µM*	.	12%
Cc1ccc(N=CNc2ccc(C)cc2C)c(C)c1	-22%	-9%	18%	20%	-9%	8%
OCC[C@@H]1C[C@@H](O)[C@H](O)[C@]2(CCCc3ccccc3O2)O1	-30%	-6%	43%	-5%	0%	12%
CN(c1ccccc1)S(=O)(=O)c1ccc(NC(=O)c2nc(S(C)(=O)=O)ncc2Cl)cc1	-26%	?	2%	11µM*	.	28µM*
O=C(O)CCc1ccc(-c2ccc(F)cc2)n1CCC(=O)O	-21%	-20%	30%	11µM*	-8%	?
SMILES	BAZ2B block	JMJD2A Tudor inh	HP1b binding inh	G9a inh	L3MBTL1 inh	Sfp inh
CCN1C(=O)/C(=C\N2CCCCCC2)SC1=S	-38%	?	?	?	-7%	4%
COc1ccc(C(=O)CCN2CCc3cc(OC)c(OC)cc3C2)cc1	-24%	-16%	25%	13µM*	.	-10%
O=C(NCC(c1ccco1)N1CCc2ccccc2C1)c1ccccc1 (centres undefined)	0%	-17%	26%	7%	2%	.
Cn1ccc2cc(S(=O)(=O)N3CCC(C(=O)NCCc4ccccc4)CC3)ccc21	5%	8%	23%[57 µM]	6%[59 µM]	.	.
CCCN1CCCc2ccccc21	?	-35%	12%	22µM*	.	3%
Cc1cc(C)nc(NS(=O)(=O)c2ccc(NC(=O)c3ccc(S(=O)(=O)N4CC(C)OC(C)C4)cc3)cc2)n1 (centres undefined)	4%	-12%	22%	8.9µM*	23%	-6%
CCOC(=O)c1c(NC(=O)CSc2nnc(C)s2)sc2c1CCN(C)C2	-36%	?	23%	4.5µM*	5%[11.4 µM]	18µM*
Oc1ccc(/C(Cc2ccccn2)=N\Nc2ccccc2)c(O)c1	32µM*	?	-28%	4µM*	.	-10%
COc1ccc(C(CCNCc2ccc(F)cc2)c2ccc(F)cc2)cc1 (centres undefined)	1%	9%	76%	?	4%	56µM*
O=C(NCC(c1ccco1)N1CCc2ccccc2C1)C(=O)Nc1ccccc1 (centres undefined)	1%	-12%	8%	50µM*	0%	.
Cc1ccc(O)c2ncccc12	.	.	.	30%[12.7 µM]	.	19%
Cc1ccc(-c2nc3c4ccccc4n(CC(=O)N4CCN(c5ccc(F)cc5)CC4)c(=O)n3n2)cc1	-2%	-2%	14%	3%[59 µM]	.	.
Cc1nn(-c2ccccc2)c(C)c1/C=N\N1CCN(c2ccc(Cl)cc2)CC1	32µM*	28µM*	?	?	4%	25µM*
COc1ccccc1-n1c(SCC(=O)NCc2ccc3c(c2)OCO3)nc2cc([N+](=O)[O-])ccc21	-37%	50µM*	?	?	-4%	-84%
CCCCOC(=O)c1ccc(NC(=O)/C(C#N)=C/c2ccc(C)o2)cc1	-11%	-12%	14%	-33%[59 µM]	.	.
O=C(Nc1ccc(F)cc1)c1ccc2ncsc2c1	-2%	-2%	45%	35µM*	.	?
COc1ccccc1/C=C1\SC(=S)N(CCC(=O)NNC(=O)c2ccccc2O)C1=O	-12%	-22%	6%	.	.	?
COc1ccc(/C=C/C(=O)N2CCN(c3ccccc3)CC2)cc1S(=O)(=O)N1CCOCC1	-26%	-12%	11%	4%	-7%	11%
Cc1ccc(OCCCCN2CCc3ccccc3C2)c(C)c1	8%	-5%	43%	5%[0.501 µM]	7%[2.29 µM]	-21%
CN(C)CCCN(C(=O)COc1ccccc1)c1nc2cc3c(cc2s1)OCO3	-33%	-15%	9%	50µM*	.	-18%
CC1C=C[C@@H]2[C@H](C1)C(=O)N(Cc1ccccc1)[C@H]2c1ccccc1Br (some centres undefined)	.	.	.	?	.	-15%
